Compounds with a hit are over-represented: about 12% of the library has one in this group of screens.
Pf growth 96h – inhibits malaria parasite growth, 96 h. P. falciparum luciferase reporter growth, 96 h. actives 6.9% (n = 320,000). AID 504834. Potency, µM (series often up to 28.7 µM), without a hit: at the top dose activity change, negative = inhibition, hits mostly inhibitors; also: % is scaled to controls: 0 for no effect and ±100 for the full control effect
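96 h incubation, 37 C, 5% CO2, of luciferase-reporter P. falciparum-infected RBCs (2% hematocrit, 0.05% parasitemia final) with test compounds; endpoint luminescence.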
HCV inhibitor – blocks hepatitis C virus; Huh7.5.1 HCVcc-Cre infection, luciferase reporter, 44 h; Potency, µM (titrated, usually from 41.8 µM), for the others: at the highest dose activity change, negative = inhibition, actives largely listed as inhibitors; actives 3.4% (n = 340,000); also: % is scaled to controls: 0 for no effect and ±100 for the full control effect
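Luciferase read-out (15 sec integration) after a 15 min room-temperature substrate step quantifies HCVcc-Cre infection. Cells, 1,000 per well, had compound added 4 h post-plating, then virus at ~0.5 moi, and were cultured 44 h.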
NS1 function inh – inhibitors of influenza NS1 protein function. Potency, µM (highest dose often 46.1 µM), inactives show at the top dose activity, positive = more growth. actives 0.4% (n = 270,000); calls by dose curve; also: actives are rising curves; nearly all actives have a fitted effect of over 50% in size
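Growth recovery, yeast-based: influenza A NS1 expressed in S. cerevisiae causes slow growth, and suppressors are detected by OD600. The parent strain without NS1 is used as positive control.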
Pf growth 48h – P. falciparum growth inhibition at 48 hours (one generation); P. falciparum luciferase growth in erythrocytes, 48 h; Potency, µM (top dose mostly 28.7 µM), without a hit: at the top dose activity change, negative = inhibition, actives largely listed as inhibitors; actives 5.9% (n = 310,000); AID 504832; also: % is scaled to controls: 0 for no effect and ±100 for the full control effect
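Read-out is firefly luciferase luminescence from an integrated reporter in P. falciparum, so falling signal marks reduced parasite growth. Infected erythrocytes were at 2% hematocrit and 0.1% parasitemia (final) in Albumax-supplemented RPMI 1640.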
SARS PLP yeast – inhibitors of SARS-CoV papain-like protease in yeast; S. cerevisiae expressing SARS-CoV PLpro, growth rescue; AID 485353; Potency, µM (highest dose often 32.9 µM), without a hit: at the top dose activity, positive = growth rescue, usual class: activators; actives 0.19% (n = 330,000); calls by dose curve; also: 0% is about no effect; nearly all actives have a fitted effect of over 55% in size
AMA1-RON2 inh – AMA1-RON2 (P. falciparum) interaction inhibition. AlphaScreen AMA1-biotinylated RON2 peptide binding. actives 0.2% (n = 360,000). Potency, µM (top dose mostly 58.2 µM), without a hit: top-dose activity change, negative = inhibition, hits mostly inhibitors;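 also: 0% = vehicle wells and -100% = peptide control; nearly all actives have a fitted effect of over 45% in size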
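AMA1 (3D7) with his tag at 25 nM final met compounds first, then biotinylated RON2 peptide at 25 nM; detection used donor plus acceptor beads, 10 µg/mL apiece, read by AlphaScreen after 30 min at room temperature.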
Starred values were filed as active, the others as inactive; ? = inconclusive; / = not tested or not shown; [ ] = dose if it differs, or a comment. Unless noted, calls follow the shape of the dose curve; as a rule, active = well fitted curve in the direction sought with a large enough effect; inconclusive = small, poorly fitted or top-dose-only effect, or another doubt; inactive = no such curve, though single readings can be large; an effect the other way counts as inactive or inconclusive. Potency is read from the fitted curve at half-maximal effect.

SMILES | Pf growth 96h | HCV inhibitor | NS1 function inh | Pf growth 48h | SARS PLP yeast | AMA1-RON2 inh
C[C@H]1OC(OC2C(O)[C@@H](O)C(OC3C(O)[C@@H](O)C(O)O[C@@H]3CO)O[C@@H]2CO)[C@H](O)C(O)C1N[C@H]1C=C(CO)[C@@H](O)[C@H](O)C1O (some centres undefined) | -3.8% | / | / | 3.8% | / | /
Cc1ccc(S(=O)(=O)NCCC(=O)N2CCOCC2)cc1C | 25.3% | 15.1% | / | 3.9% | -0.5% | 7.7%
COc1cc(-c2noc(C)c2C#Cc2ccccn2)cc(OC)c1OC | ? | ? | -10.8% | 4.8% | -2.6% | 3.2%
CCn1ccnc1CN1CCCC(C(=O)c2cccc(C(F)(F)F)c2)C1 (centres undefined) | 13.0% | -27.8% | 4.6% | 9.28µM* | 0.9% | 38.2%
COc1ccc(C2SCCN2C(=S)Nc2cccc(C(F)(F)F)c2)cc1 (centres undefined) | 9.28µM* | 29.5% | -8.0% | 2.33µM* | -19.0% | 6.5%
Cc1cnc(C(=O)Nc2ccc(S(=O)(=O)N(C(C)C)C(C)C)cc2)cn1 | -21.5% | -1.7% | -2.1% | -28.6% | 7.3% | -3.5%
CCOC(=O)N1CCC(N2C(=O)c3ccccc3C2Nc2cc(C(=O)OC)cc(C(=O)OC)c2)CC1 (centres undefined) | 8.28µM* | 3.6% | -90.2% | / | -4.6% | 0.9%
COc1ccc(-c2nc3ncccc3o2)cc1NC(=O)c1ccco1 | ? | -10.4% | -1.1% | 69.6% | -2.3% | -0.3%
CC(=O)Nc1ccc(S(=O)(=O)NC(C(=O)O)C(C)O)cc1 (centres undefined) | 47.9% | 6.6% | -1.5% | -3.0% | 0.2% | -14.2%
COc1ccc(C(=O)CN2CCOCC2)cc1F | 0.657µM* | 22.8% | -20.7% | 34.3% | -5.0% | 19.9%
Cc1nc(CSc2ccc(Cl)cc2)cc(N2CCOCC2)n1 | 7.38µM* | 2.4% | 0.6% | 4.2% | -5.0% | -1.5%
Cc1ccc(CN(C)C(=O)CSc2nnc3n2CCCCC3)c(C)c1 | 7.38µM* | -7.0% | / | ? | 0.9% | -5.4%
O=C1NC(=O)C2(Cc3ccccc3N3CCCC32)C(=O)N1c1ccccc1 (centres undefined) | ? | 25.2% | ? | -12.7% | 1.8% | 6.8%
N/C(=N\OC(=O)c1cnn(-c2ccccc2)c1C(F)(F)F)c1ccc(C(F)(F)F)cc1 | 45.6% | -22.3% | -1.8% | 26.9% | -0.9% | -3.0%
O=C1CCCN1CCCN=c1c([N+](=O)[O-])nn(-c2ccc(Cl)cc2)n1O | 23.4% | 11.2µM* | -6.7% | ? | -0.8% | 1.0%
Cc1cc(C(=O)NNC(=O)NC(C)C)no1 | 30.9% | 8.0% | 1.1% | 10.2% | 1.2% | 4.6%
CCCN(C(=O)c1ccco1)c1nnc(-c2ccccc2C)s1 | -8.1% | ? | -8.4% | 0.0% | -4.3% | 94.0%
O=C(NC1CCCc2c1cnn2-c1ccc(F)cc1F)c1ccccc1N1CCOCC1 (centres undefined) | 4.15µM* | / | -71.5% | ? | -11.5% | -11.8%
COc1cc(C2C(C#N)=C(N)Oc3cc(N)ccc32)cc(OC)c1OC (centres undefined) | ? | -24.8% | 17.6% | -21.8% | -20.1% | -5.8%
CN(C)Cc1ccccc1COc1ccccc1 | 47.6% | -11.5% | 14.2% | 9.7% | 17.2% | -19.1%
O=C(NC1CCCC1)C1C2C=CC(C2)C1C(=O)N1CCOCC1 (centres undefined) | 9.28µM* | 14.8% | 0.0% | 10.0% | 1.3% | -3.6%
CC(C)(C)C(=O)NC1CCN(C(=O)N2CCCC2)CC1 | ? | 1.7% | -0.6% | 6.3% | 8.8% | -4.5%
CC(=O)c1ccc(S(=O)(=O)N2CCN(c3ccnc4cc(Cl)ccc34)CC2)cc1 | / | / | / | / | / | -2.9%
O=C1c2ccccc2C(=O)N1Cc1nc2ccccc2c(=O)n1-c1ccc(Br)cn1 | 7.38µM* | 15.6% | -92.2% | 28.5% | -4.7% | -7.7%
Oc1ccccc1C1N=C(c2ccccc2)NC(c2ccccc2)=N1 | 1.65µM* | -7.7% | -6.1% | / | -13.7% | -7.2%
CC(=O)NC(CC(=O)Nc1nc(-c2ccc(N(C)S(C)(=O)=O)cc2)cs1)c1ccccc1 (centres undefined) | ? | 11.2µM* | -10.8% | ? | -0.2% | 0.8%
